Assay outcomes deposited in PubChem BioAssay by NMMLSC.
Anthrax LF inh2 – anthrax lethal factor protease inhibition | P15917 | multiplex microsphere protease cleavage assay, LF | inhibition, % at 10 µM | 360,000 compounds, 0.12% hits; further: plate controls were buffer without enzyme for full effect and enzyme alone for no effect
Bead autofluor – flagged as autofluorescent in microsphere protease counterscreen. fluorescence intensity (test concentration not listed). 360,000 compounds, 3.1% hits. compound autofluorescence counterscreen, microsphere flow cytometry; active compounds read high. AID 624483; in the data active means fluorescence intensity above about 16000; inconclusive means no clear call, values can overlap the other calls
BoNT A protease – BoNT A light chain protease inhibition | multiplex microsphere protease substrate cleavage, flow cytometry | inhibition, % at 10 µM | 360,000 compounds, 0.17% hits | AID 588499; further: plate controls were buffer without enzyme for full effect and enzyme alone for no effect
BoNT-F LC inh – blocks Botulinum neurotoxin F light chain protease; Multiplex microsphere protease cleavage assay, flow cytometry; inhibition, % at 10 µM; 360,000 compounds, 0.22% hits; AID 588497; in the data active means inhibition above about 35%, passing the limit was not always enough; inconclusive means no clear call, values can overlap the other calls; further: plate controls were buffer without enzyme for full effect and enzyme alone for no effect
The depositor's hits bear a star; ? = inconclusive. Most compounds without a hit are left out; they make up all but 3.5% or so of the library. Unless noted, no stated cut-off is given here; in the data, active means inhibition above about 30%; inconclusive means no clear call, values can overlap the other calls; inactive means below that.

SMILES	Anthrax LF inh2	Bead autofluor	BoNT A protease	BoNT-F LC inh
CC(C)(C)C1(c2ccccc2)NC(=O)N(CC(=O)N2CCOCC2)C1=O (stereo not drawn)	-3	19617*	?	2
CC(C)C1Oc2ccccc2N(CC(=O)NCCCN2C(C)CCCC2C)C1=O (stereo not drawn)	2	23299*	0	2
Cc1ccc(NC(=O)COC(=O)C2=NN(c3ccccc3)C(=O)CC2)c(Br)c1	-8	9092	0	-8
OC[C@@H]1CN(CCN2CCOCC2)C[C@H](n2cnc3c(NC4CCC4)ncnc32)O1	2	3819	0	-2
CCOC(=O)C1CCCN(Cc2ccc3c(c2)OCO3)C1 (stereo not drawn)	-1	16327*	0	-4
Cc1ccc(N2CC(C(=O)OCC(=O)C(C)(C)C)CC2=O)cc1 (stereo not drawn)	-4	23049*	0	-2
CS(=O)(=O)NCCCNc1ccc(Cl)cc1[N+](=O)[O-]	1	22714*	1	1
CCOc1cc(C)nc(NCCc2ccc(OC)c(OC)c2)n1	-2	10760	0	-8
CC(=NNC(=S)Nc1cccc(Cl)c1)c1ccccn1	41*	4466	10	63*
CC(NC(=O)c1ccc2c(c1)OCO2)C1CCCO1 (stereo not drawn)	0	22158*	0	1
Nc1c(OS(=O)(=O)c2ccccc2)cccc1OS(=O)(=O)c1ccccc1	-2	3034	0	-1
CCCCn1c(N)c(N(CCOC)C(=O)c2oc3ccc(OCC)cc3c2C)c(=O)[nH]c1=O	6	7394	-5	-8
CC1CCCCN1C(=O)Cn1c(=O)n(CCC(=O)NCc2ccco2)c(=O)c2sccc21 (stereo not drawn)	-1	19227*	2	4
c1ccc(-c2ccc(C3=Nn4c(nnc4-c4cc(-c5ccccc5)n[nH]4)SC3)cc2)cc1	3	18459*	3	2
NNC(=O)c1cccn(Cc2ccc(Cl)cc2Cl)c1=O	11	3096	1	2
CSc1nc(SCC(=O)NC(c2ccccc2)c2ccccc2)c2c3c(sc2n1)CN(C)CC3	5	16363*	4	-4
CCc1c(C)c2c(C)nn(-c3ccccc3)c2[nH]c1=O	-1	3325	0	17
CCN1CCN(C(=O)CCCCCn2c(=O)[nH]c3cc(C(=O)OC)ccc3c2=O)CC1	-2	7131	0	-4
Cc1ccc(N(C)S(=O)(=O)c2cccc(C(=O)NCC(c3ccco3)N3CCCC3)c2)cc1 (stereo not drawn)	6	9786	-1	7
CCOC(=O)c1nc(C)n(-c2cc(Cl)cc(Cl)c2)n1	-10	17779*	6	6
CC1CCCCC1NC(=O)CN1C(=O)NC(C)(c2cc(F)ccc2F)C1=O (stereo not drawn)	2	8588	2	1
O=C(CSc1nc2ccc([N+](=O)[O-])cc2[nH]1)NC1CCCCC1	2	20507*	?	2
CCCNC(=O)c1ccccc1C(=O)NCCC	4	4155	2	33
Cn1c(-c2ccc3c(c2)OCO3)cnc1NCc1ccc(Cl)cc1	-11	21164*	-2	-4
COc1ccccc1OCCOCCn1cnc2ccccc2c1=O	-1	19899*	?	2
SMILES	Anthrax LF inh2	Bead autofluor	BoNT A protease	BoNT-F LC inh
CN1CCN(c2ccc(C(CC(N)=O)NC(=O)Cc3cccc4ccccc34)cc2[N+](=O)[O-])CC1 (stereo not drawn)	-7	4010	0	-7
CCc1ccc2c(c1)C(c1cccs1)=NNC(c1cccnc1)=N2	-3	19854*	?	2
COc1cc(/C=C2\C(=N)N3N=C(C)SC3=NC2=O)cc(OC)c1OCCOc1ccccc1C	-5	3860	2	55*
COc1ccccc1-c1cc(C(=O)Nc2ccc(F)cc2F)no1	-6	20081*	5	5
O=C(CC1SC(N2CCCC2)=NC1=O)Nc1ccc(C(=O)NCc2ccc(F)cc2)cc1 (stereo not drawn)	-1	4153	3	8
O=c1[nH]c(Cc2cccc(C(F)(F)F)c2)nc2ccccc12	7	2644	-5	-3
CC1CCCC(C)N1C(=O)/C=C/c1ccc(S(=O)(=O)N2CCOCC2)cc1 (stereo not drawn)	?	?	-3	-13
COC(=O)C1=C(C)NC(C)=C(C(=O)OC)C1c1ccc(NC(C)=O)cc1	1	10473	0	-1
COc1ccc(CNC(=O)CSc2nccn(-c3ccc(F)c(F)c3)c2=O)cc1	-1	6094	-4	-7
CCc1ccc2c(c1)[C@]1(C(=O)N2)[C@@H]2C(=O)N(Cc3ccccc3)C(=O)[C@@H]2[C@@H]2CCCN21	-2	21738*	2	4
O=C(NC1CC2CCCC(C1)N2Cc1ccccc1)c1ccc([N+](=O)[O-])cc1 (stereo not drawn)	5	3990	1	-1
